Data from PubChem BioAssay (NCI).
Compounds without any hit were thinned out: in the full panel of roughly 83,000, 20% have a hit.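 How to read the values: 0–100, growth inhibition (40 = 60% inhibited); 0, no net growth; -100 to 0, cell death (-40 = 40% of starting cells died; -100 = all dead).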 A number with no mark means an inactive call. Activity calls are given as the source filed them. The calls were made as follows: active = growth percent below 10; inactive = the rest.

What was measured:
Experiment in all cases: NCI-60 one-dose screen, 48 h (100 = growth as untreated, 0 = no growth, -100 = all killed)
Details in all cases: 10 µM unless noted
NCI-H23 lung = test system: NCI-H23 lung
NCI-H226 lung = test system: NCI-H226 lung
NCI-H322M lung = test system: NCI-H322M lung
HOP-62 NSCLC = test system: HOP-62 NSCLC
NCI-H460 lung = test system: NCI-H460 lung
HOP-92 NSCLC = test system: HOP-92 NSCLC
NCI-H522 lung = test system: NCI-H522 lung
A549/ATCC NSCLC = test system: A549/ATCC NSCLC
786-0 renal = test system: 786-0 renal
COLO 205 colon = test system: COLO 205 colon
DU-145 prostate = test system: DU-145 prostate
K-562 leukemia = test system: K-562 leukemia
MALME-3M melanoma = test system: MALME-3M melanoma
MDA-MB-231 breast = test system: MDA-MB-231 breast
RXF 393 renal = test system: RXF 393 renal
SF-268 CNS = test system: SF-268 CNS
SF-295 CNS = test system: SF-295 CNS
SF-539 CNS = test system: SF-539 CNS
UACC-257 melanoma = test system: UACC-257 melanoma
M14 melanoma = test system: M14 melanoma

SMILES	growth (NCI-H23 lung) [%]	growth (NCI-H226 lung) [%]	growth (NCI-H322M lung) [%]	growth (HOP-62 NSCLC)	growth (NCI-H460 lung)	growth (HOP-92 NSCLC)	growth (NCI-H522 lung)	growth (A549/ATCC NSCLC) [%]	growth (786-0 renal) [%]	growth (COLO 205 colon)	growth (DU-145 prostate) [%]	growth (K-562 leukemia)	growth (MALME-3M melanoma)	growth (MDA-MB-231 breast) [%]	growth (RXF 393 renal)	growth (SF-268 CNS) [%]	growth (SF-295 CNS) [%]	growth (SF-539 CNS)	growth (UACC-257 melanoma) [%]	growth (M14 melanoma)
Cc1ccc(NC(=O)Cn2nncc2CN2C(=O)CSC2=O)cc1C	96.8	90.7	103	98.5%	105%	112%	94.8%	102	108	106%	106	106%	99%	111	103%	98.5	103	101%	102	105%
Cc1cc(Cl)c2ccc(N(C)C)cc2n1	100	97.6	110	95.5%	106%	102%	-10.1% (active)	94.9	99	102%	113	88.7%	108%	102	95.5%	102	100	106%	97.4	100%
CNC(=O)c1ccccc1Sc1ccc2c(/C=C/c3ccccn3)n[nH]c2c1	47.5	20.9	34.9	24.3%	20.2%	9.47% (active)	24.2%	28.6	44	3.49% (active)	47.5	6.57% (active)	37.2%	39.7	2.21% (active)	41.9	40	3.31% (active)	31.5	16.9%
CC(=O)c1c(C)nc(-c2cc(C)cc(Cl)c2)nc1-c1cccc(Oc2ccccc2)c1	86	84	91	76.2%	36.1%	38%	59%	69.1	70.3	70.2%	85.8	19.9%	74.8%	55	90.5%	71	77.3	86%	81.1	31.7%
CC(=O)N1N=C(c2ccc(C)cc2)CC1c1cn(-c2ccccc2)nc1-c1cccc(Nc2ccnc3cc(Cl)ccc23)c1 (stereo not given)	79.1	111	56.9	-19.7% (active)	15.8%	78.7%	36%	68.4	52.3	93.8%	34.3	15.1%	-2.79% (active)	58.9	67.8%	73.7	109	99.4%	106	87.3%
Oc1ccc(Nc2ncnc3c2sc2ncccc23)cc1	11.2	42.6	47	9.02% (active)	9.18% (active)	28.5%	33.6%	26.9	12.5	36%	17.2	38.2%	60.6%	64.4	35.3%	23.7	15.1	5.87% (active)	36.4	-19% (active)
O=[N+]([O-])c1cc(F)c2cccnc2c1O	87.8	102	100	97.1%	92.1%	104%	60.8%	105	102	104%	121	109%	103%	99.5	148%	106	110	91%	115	88.5%
Cc1cc(O)c(C2=NN(c3ccc(S(N)(=O)=O)cc3)C(c3ccc(Cl)cc3)C2)c(C)c1Cl (stereo not given)	78.8	106	75.3	84.3%	3.35% (active)	21.3%	57.7%	33.2	43.3	30.8%	49.3	21%	103%	59	48.1%	61.7	20.4	79%	74.1	39.1%
